The full data set covers some 8,800 targets. This sample favours those with a hit. About 0.5% of all pairs of compound and target were hits.
How the values were obtained:
Assay in all cases: log2 fold change, soluble protein after heating vs DMSO (PISA); higher = thermal stabilisation; K562 lysate, 10 uM; active = over 0.2 and 3.5 SD of the protein, either way, in both replicates (recomputed)
[1] = compound: C1=CC=C(C=C1)[C@H](COC2=CC3=C(C=C2)NC(=O)N3)NC(=O)C4=CC=CN(C4=O)CC5=CC(=C(C=C5)F)F
Method in brief: (§1)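 Log-two fold change in thermal stability relative to solvent controls is reported from duplicates. For each sample, crude K562 extract from dounce-homogenised pellets in PBS pH 7.4 with 1 mM MgCl2, at 1 mg/mL protein, was treated with 10 μM compound for 30 min. Aliquots heated for 3 min across 48°C-58°C were pooled, brought to 0.5% NP-40 at 4°C and cleared at 21,000xg for 90 min. The supernatant was quantified by TMTpro 16plex LC-MS/MS with channel sums equalised.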

[2] = compound: CC1=C(SC2=C1C(=N[C@H](C3=NN=C(N32)C)CC(=O)N)C4=CC=C(C=C4)Cl)C
Method in brief: as §1

[3] = compound: CC1=C2C(=CC=C1)N=C(N(C2=O)C3=CC=CC=C3C)CN4C=NC5=C(N=CN=C54)N
Method in brief: as §1

[4] = compound: Cc1sc2c(c1C)C(c1ccc(Cl)cc1)=N[C@@H](CC(=O)OC(C)(C)C)c1nnc(C)n1-2
Method in brief: as §1

[5] = compound: c1ccc([C@@H]2C[C@H]2NC2CCNCC2)cc1
Method in brief: as §1

Measured: log2 fold change

DNAJC1 (UniProt Q96KC8)
inactive: [1] -0.113 | [2] -0.021 | [3] 0.039 | [4] -0.011 | [5] 0.021

COX20 isoform 2 (UniProt Q5RI15)
inactive: [1] 0.01 | [2] -0.047 | [3] -0.092 | [4] 0.001 | [5] 0.23

DPY19L3 (UniProt Q6ZPD9)
inactive: [1] 0.183 | [2] -0.131 | [3] -0.106

CLUH, A0A494C0R8
inactive: [1] 0.014 | [2] 0.118 | [3] 0.133 | [4] -0.116 | [5] 0.132

CHORDC1 (UniProt Q9UHD1)
UniProt Q9UHD1, sequence (Q9UHD1 whole entry, looked up): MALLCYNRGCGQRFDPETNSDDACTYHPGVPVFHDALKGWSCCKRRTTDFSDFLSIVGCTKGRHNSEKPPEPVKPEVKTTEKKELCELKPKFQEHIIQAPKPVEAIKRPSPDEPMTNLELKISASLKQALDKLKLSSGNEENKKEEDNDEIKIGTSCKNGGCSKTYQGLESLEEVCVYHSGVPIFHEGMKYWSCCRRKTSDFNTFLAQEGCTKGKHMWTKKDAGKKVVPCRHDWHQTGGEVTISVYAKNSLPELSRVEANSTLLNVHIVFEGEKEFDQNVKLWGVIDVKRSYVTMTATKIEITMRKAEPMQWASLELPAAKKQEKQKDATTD
inactive: [1] 0.025 | [2] 0.006 | [3] -0.01 | [4] 0.017 | [5] 0.037

DCTN1 (UniProt Q14203)
inactive: [1] -0.018 | [2] -0.017 | [3] -0.009 | [4] 0 | [5] 0.034

CMSS1 (UniProt Q9BQ75)
UniProt Q9BQ75, sequence (Q9BQ75 whole entry, looked up): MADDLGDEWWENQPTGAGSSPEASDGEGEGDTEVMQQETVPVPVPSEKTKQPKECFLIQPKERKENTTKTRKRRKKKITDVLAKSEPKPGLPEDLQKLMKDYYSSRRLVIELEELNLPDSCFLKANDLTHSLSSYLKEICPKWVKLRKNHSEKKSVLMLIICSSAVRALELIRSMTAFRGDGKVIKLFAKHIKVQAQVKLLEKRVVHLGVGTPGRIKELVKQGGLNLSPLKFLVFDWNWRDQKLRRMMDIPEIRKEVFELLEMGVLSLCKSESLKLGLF
inactive: [1] 0.035 | [2] -0.069 | [3] -0.017 | [4] -0.023 | [5] 0.106

DIAPH3 (UniProt Q9NSV4)
inactive: [1] -0.09 | [2] 0.017 | [3] -0.035 | [4] 0.099 | [5] 0.195

CIC (UniProt I3L1Q4)
inactive: [1] 0.006 | [2] 0.225

DNAJC5 (UniProt Q9H3Z4)
inactive: [1] 0.032 | [2] -0.015 | [3] -0.034 | [4] 0.009 | [5] -0.308

CNOT2 (UniProt Q9NZN8)
inactive: [1] 0.019 | [2] -0.016 | [3] -0.019 | [4] -0.004 | [5] 0.008

CSAD isoform 3 (UniProt Q9Y600)
inactive: [1] -0.081 | [2] 0.137

DBF4 (UniProt Q9UBU7)
inactive: [1] 0.073 | [2] 0.002 | [3] 0.071 | [4] 0.113 | [5] 0.078

CMIP (UniProt Q8IY22)
inactive: [1] -0.012 | [2] -0.006 | [3] -0.002 | [4] -0.029 | [5] 0.032

CHMP4A isoform 2 (UniProt Q9BY43)
inactive: [1] 0.035 | [2] -0.009 | [3] 0.007 | [4] -0.022 | [5] -0.152

DDX20 (UniProt Q9UHI6)
inactive: [1] -0.008 | [2] -0.064 | [3] -0.006 | [4] 0.027 | [5] 0.077

DPH5 isoform 5 (UniProt Q9H2P9)
inactive: [1] 0.047 | [2] -0.024 | [3] 0.021 | [4] -0.144 | [5] -0.118

CIP2A (UniProt Q8TCG1)
inactive: [1] -0.03 | [2] -0.002 | [3] -0.008 | [4] -0.021 | [5] 0.018

DENND1B (UniProt Q6P3S1)
inactive: [1] 0.154 | [2] -0.205 | [3] -0.062 | [4] -0.182 | [5] 0.014

CNIH4 (UniProt Q9P003)
inactive: [1] -0.355 | [2] -0.301 | [3] -0.017 | [4] 0.11

CWC22 (UniProt Q9HCG8)
inactive: [1] -0.033 | [2] 0.028 | [3] 0.034 | [4] 0.079 | [5] 0.237

CNOT4 isoform 9 (UniProt O95628)
inactive: [1] -0.173 | [2] 0.081 | [3] -0.014 | [4] -0.066 | [5] -0.551

CUL1 (UniProt Q13616)
inactive: [1] 0.017 | [2] -0.027 | [3] -0.007 | [4] 0.016 | [5] -0.001

DOCK8 (UniProt Q8NF50)
UniProt Q8NF50, sequence (Q8NF50 whole entry, looked up): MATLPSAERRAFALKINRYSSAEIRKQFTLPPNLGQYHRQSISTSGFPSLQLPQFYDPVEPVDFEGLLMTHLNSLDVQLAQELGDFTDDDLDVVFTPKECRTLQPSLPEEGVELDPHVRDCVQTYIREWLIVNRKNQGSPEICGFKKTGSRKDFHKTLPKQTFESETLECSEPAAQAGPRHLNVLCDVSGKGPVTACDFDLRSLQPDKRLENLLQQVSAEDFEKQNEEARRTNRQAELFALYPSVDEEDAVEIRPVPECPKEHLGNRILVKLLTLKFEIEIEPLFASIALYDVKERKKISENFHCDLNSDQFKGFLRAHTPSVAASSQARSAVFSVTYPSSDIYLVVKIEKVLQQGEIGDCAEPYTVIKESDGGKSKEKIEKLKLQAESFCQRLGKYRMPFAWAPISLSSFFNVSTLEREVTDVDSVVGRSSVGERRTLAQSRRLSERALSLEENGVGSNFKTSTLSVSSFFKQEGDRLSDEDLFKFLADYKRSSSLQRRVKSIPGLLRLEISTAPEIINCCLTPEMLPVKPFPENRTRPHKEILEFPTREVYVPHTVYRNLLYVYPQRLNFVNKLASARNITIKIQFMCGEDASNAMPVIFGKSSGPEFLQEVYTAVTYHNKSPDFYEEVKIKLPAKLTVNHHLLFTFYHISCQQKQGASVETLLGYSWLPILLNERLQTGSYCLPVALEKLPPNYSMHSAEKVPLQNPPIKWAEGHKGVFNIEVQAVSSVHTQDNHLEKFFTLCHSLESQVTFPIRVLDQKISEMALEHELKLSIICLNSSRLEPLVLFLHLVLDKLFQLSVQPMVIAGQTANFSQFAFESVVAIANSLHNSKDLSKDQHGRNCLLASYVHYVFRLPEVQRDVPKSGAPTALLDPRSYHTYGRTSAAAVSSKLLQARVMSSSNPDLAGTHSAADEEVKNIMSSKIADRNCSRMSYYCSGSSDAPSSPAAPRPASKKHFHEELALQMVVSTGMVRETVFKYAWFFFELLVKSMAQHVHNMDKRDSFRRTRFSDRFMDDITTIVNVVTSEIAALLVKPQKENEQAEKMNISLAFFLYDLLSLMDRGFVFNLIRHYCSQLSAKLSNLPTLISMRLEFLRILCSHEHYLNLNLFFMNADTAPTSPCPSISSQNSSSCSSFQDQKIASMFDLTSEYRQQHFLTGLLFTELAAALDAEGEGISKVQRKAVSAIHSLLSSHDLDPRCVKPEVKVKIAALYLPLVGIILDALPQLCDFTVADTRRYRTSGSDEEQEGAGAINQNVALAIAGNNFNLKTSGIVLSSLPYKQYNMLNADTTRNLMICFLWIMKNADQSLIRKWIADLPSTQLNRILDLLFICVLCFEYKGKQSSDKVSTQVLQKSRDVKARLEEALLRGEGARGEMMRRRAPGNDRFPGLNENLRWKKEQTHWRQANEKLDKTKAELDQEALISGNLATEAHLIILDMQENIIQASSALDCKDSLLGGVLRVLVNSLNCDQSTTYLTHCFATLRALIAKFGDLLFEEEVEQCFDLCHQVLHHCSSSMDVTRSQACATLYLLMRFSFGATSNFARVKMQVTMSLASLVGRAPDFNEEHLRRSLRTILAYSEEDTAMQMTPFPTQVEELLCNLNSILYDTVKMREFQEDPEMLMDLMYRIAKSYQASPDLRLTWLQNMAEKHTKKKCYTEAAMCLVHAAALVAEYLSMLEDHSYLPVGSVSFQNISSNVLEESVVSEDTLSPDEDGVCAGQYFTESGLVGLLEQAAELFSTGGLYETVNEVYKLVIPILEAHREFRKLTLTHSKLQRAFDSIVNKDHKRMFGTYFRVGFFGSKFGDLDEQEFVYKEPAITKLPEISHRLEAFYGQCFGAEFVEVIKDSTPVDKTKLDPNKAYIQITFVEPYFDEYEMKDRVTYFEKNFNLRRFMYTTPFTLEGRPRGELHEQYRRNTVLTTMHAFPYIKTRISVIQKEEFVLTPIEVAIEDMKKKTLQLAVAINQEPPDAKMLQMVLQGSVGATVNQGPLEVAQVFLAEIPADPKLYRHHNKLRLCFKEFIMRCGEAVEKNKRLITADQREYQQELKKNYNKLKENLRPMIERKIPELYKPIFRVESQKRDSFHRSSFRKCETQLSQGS
inactive: [1] -0.011 | [2] -0.004 | [3] 0.013 | [4] 0.005 | [5] 0.05

DCP1A (UniProt Q9NPI6)
inactive: [1] -0.011 | [2] -0.031 | [3] 0.025 | [4] 0.018 | [5] -0.026

DLD (UniProt P09622)
inactive: [1] 0.005 | [2] -0.017 | [3] 0.008 | [4] -0.022 | [5] -0.076

CXCL14 (UniProt O95715)
inactive: [1] 0.002 | [2] -0.088 | [3] 0.128

CTNND1 isoform 3 (UniProt O60716)
UniProt O60716, sequence (O60716 whole entry, looked up): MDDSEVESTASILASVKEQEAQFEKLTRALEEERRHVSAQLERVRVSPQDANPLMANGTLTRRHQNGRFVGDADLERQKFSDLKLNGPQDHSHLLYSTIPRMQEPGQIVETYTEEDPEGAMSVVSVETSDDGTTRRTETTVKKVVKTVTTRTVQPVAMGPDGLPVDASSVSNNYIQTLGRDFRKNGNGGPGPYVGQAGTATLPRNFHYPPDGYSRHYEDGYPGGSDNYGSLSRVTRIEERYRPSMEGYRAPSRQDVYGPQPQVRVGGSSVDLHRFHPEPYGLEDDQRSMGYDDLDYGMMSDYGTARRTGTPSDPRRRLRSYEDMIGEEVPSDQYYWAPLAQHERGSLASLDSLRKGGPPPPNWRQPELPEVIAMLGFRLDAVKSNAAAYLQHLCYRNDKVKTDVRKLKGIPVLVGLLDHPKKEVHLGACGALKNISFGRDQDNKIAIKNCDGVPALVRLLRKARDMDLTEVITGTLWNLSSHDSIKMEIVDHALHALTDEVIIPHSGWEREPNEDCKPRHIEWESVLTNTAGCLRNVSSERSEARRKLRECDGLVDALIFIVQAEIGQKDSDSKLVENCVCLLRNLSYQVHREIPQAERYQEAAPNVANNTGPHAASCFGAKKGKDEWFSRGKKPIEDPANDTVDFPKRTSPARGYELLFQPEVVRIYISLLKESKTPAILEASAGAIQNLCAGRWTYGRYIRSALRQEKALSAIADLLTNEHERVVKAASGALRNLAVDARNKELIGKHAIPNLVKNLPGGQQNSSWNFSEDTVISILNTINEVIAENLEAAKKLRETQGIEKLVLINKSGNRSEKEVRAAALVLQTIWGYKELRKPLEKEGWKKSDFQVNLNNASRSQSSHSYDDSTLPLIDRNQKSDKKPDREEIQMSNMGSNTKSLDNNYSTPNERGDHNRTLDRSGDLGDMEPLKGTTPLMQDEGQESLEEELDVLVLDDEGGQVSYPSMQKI
inactive: [1] -0.021 | [2] 0.035 | [3] 0.058 | [4] 0.036 | [5] 0.028

CSNK1E (UniProt P49674)
inactive: [1] -0.004 | [2] -0.072 | [3] -0.031 | [4] 0.031 | [5] -0.005

COG6 (UniProt Q9Y2V7)
UniProt Q9Y2V7, sequence (Q9Y2V7 whole entry, looked up): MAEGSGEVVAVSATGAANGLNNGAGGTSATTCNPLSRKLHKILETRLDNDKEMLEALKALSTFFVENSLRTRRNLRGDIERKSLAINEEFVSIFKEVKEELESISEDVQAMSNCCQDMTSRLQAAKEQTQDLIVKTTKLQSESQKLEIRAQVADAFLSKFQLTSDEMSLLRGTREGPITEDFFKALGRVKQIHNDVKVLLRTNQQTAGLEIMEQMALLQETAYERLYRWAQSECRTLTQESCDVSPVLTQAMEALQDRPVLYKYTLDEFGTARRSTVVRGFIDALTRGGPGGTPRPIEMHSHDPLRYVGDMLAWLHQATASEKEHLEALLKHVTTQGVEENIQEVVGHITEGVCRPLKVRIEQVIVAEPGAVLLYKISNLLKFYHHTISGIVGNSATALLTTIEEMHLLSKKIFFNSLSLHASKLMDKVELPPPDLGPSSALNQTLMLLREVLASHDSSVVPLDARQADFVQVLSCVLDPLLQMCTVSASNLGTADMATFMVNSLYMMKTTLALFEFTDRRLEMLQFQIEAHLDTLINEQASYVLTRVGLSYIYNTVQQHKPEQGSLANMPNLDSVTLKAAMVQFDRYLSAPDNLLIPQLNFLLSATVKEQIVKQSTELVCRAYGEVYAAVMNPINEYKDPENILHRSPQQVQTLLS
inactive: [1] -0.023 | [2] 0.011 | [3] 0.029 | [4] -0.032 | [5] 0.069

DLGAP5 (UniProt Q15398)
inactive: [1] 0.029 | [2] -0.006 | [3] 0.009 | [4] -0.036 | [5] -0.015

CMTM3 (UniProt Q96MX0)
inactive: [1] 0.058 | [2] -0.097 | [3] -0.018 | [4] 0.015 | [5] -0.024

CLP1 (UniProt Q92989)
inactive: [1] -0.023 | [2] -0.002 | [3] -0.023 | [4] 0.026 | [5] -0.1

CHEK1 (UniProt O14757)
UniProt O14757, sequence (O14757 whole entry, looked up): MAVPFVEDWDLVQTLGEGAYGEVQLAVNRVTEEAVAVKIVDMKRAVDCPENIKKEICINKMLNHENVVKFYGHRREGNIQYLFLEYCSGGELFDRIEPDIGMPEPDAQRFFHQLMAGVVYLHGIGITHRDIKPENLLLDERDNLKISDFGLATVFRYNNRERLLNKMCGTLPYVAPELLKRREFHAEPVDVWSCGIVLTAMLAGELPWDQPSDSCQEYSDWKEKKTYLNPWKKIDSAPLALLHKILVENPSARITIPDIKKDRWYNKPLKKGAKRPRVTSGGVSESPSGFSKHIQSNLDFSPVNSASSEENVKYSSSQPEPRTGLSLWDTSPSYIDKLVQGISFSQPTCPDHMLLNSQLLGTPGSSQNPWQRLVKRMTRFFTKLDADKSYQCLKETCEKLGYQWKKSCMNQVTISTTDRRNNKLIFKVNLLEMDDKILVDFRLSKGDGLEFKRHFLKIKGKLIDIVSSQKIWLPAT
inactive: [1] 0.025 | [2] 0.021 | [3] 0.006 | [4] -0.04 | [5] 0

DDX39A (UniProt O00148)
inactive: [1] -0.022 | [2] -0.018 | [3] 0.02 | [4] -0.016 | [5] 0

CKS1B (UniProt P61024)
UniProt P61024, sequence (P61024 whole entry, looked up): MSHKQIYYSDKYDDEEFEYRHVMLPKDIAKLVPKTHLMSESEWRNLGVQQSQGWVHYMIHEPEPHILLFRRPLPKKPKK
inactive: [1] 0.017 | [2] -0.074 | [3] -0.058 | [4] 0.108 | [5] 0.194

CHURC1 isoform 2 (UniProt Q8WUH1)
inactive: [1] 0.045 | [2] -0.05 | [3] -0.046 | [4] -0.014 | [5] -0.063

COTL1 (UniProt Q14019)
inactive: [1] -0.018 | [2] -0.019 | [3] 0.01 | [4] 0.031 | [5] 0.064

CSNK2A2 (UniProt P19784)
inactive: [1] -0.02 | [2] -0.033 | [3] -0.213 | [4] 0.038 | [5] 0.015

CINP isoform 3 (UniProt Q9BW66)
inactive: [1] -0.016 | [2] -0.042 | [3] 0.039 | [4] -0.157 | [5] -0.145

CYP51A1 (UniProt Q16850)
inactive: [1] 0.028 | [2] -0.105 | [3] -0.058 | [4] -0.028 | [5] -0.007

CSNK1G3 (UniProt Q9Y6M4)
inactive: [1] -0.041 | [2] 0.017 | [3] -0.013 | [4] 0.006 | [5] -0.03

CNP (UniProt P09543)
inactive: [1] -0.022 | [2] 0.001 | [3] 0.036 | [4] 0.016 | [5] 0.021

CUX1 isoform 3 (UniProt P39880)
inactive: [1] -0.001 | [2] 0.024 | [3] 0.031 | [4] 0.025 | [5] 0.03

DNAH10 (UniProt Q8IVF4)
inactive: [1] 0.069 | [2] 0.014 | [3] 0.095 | [4] -0.081 | [5] -0.274

CSTB (UniProt P04080)
UniProt P04080, sequence (P04080 whole entry, looked up): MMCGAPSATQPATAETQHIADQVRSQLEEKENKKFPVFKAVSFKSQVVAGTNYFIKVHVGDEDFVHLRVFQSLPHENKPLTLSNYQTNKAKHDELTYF
inactive: [1] -0.031 | [2] -0.018 | [3] -0.032 | [4] -0.071 | [5] -0.146

CIC (UniProt I3L2J0)
inactive: [1] -0.03 | [2] -0.034 | [3] -0.109 | [4] 0.042 | [5] -0.02

CTPS1 (UniProt P17812)
inactive: [1] -0.02 | [2] -0.013 | [3] -0.029 | [4] -0.014 | [5] 0.023

DICER1 (UniProt Q9UPY3)
inactive: [1] 0.028 | [2] 0.006 | [3] 0.045 | [4] 0.029 | [5] -0.038

CLIP1 isoform 1 (UniProt P30622)
inactive: [1] 0.04 | [2] -0.008 | [3] -0.002 | [4] -0.028 | [5] -0.019

CSDE1 isoform 4 (UniProt O75534)
inactive: [1] -0.012 | [2] -0.009 | [3] -0.017 | [4] 0.046 | [5] 0.04

DNAAF5 (UniProt Q86Y56)
inactive: [1] -0.054 | [2] 0.038 | [3] -0.005 | [4] 0.016 | [5] 0.064

COPZ1 isoform 4 (UniProt P61923)
inactive: [1] -0.101 | [2] -0.04 | [3] 0.06 | [4] 0.057 | [5] 0.096

DENND4A isoform 2 (UniProt Q7Z401)
inactive: [1] -0.02 | [2] 0.028 | [3] -0.007 | [4] 0.039 | [5] -0.064

— the supplement of paper PMC10849652
